Bioassay records: PubChem BioAssay, several laboratories
Shown are actives, neighbours in structure and some others; about 5.2% of the full set was active somewhere.
esBAF inh – inhibitors of esBAF chromatin remodeling in mouse ES cells; Bmi1-luciferase knock-in reporter, 24 h; 100% = twice the neutral-well signal; reporter increase, % at 12.5 µM; hit rate 2% among 350,000; AID 602393; in the data active = activation above about 40%; inconclusive = no clear call, values can overlap the other calls;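 also: a rise in the Bmi1 reporter signal indicates esBAF inhibition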
SKN-1 block – C. elegans SKN-1 inhibition. hit rate 0.49% among 360,000. C. elegans VP596 Pgst-4::GFP/RFP ratio, acrylamide-induced, 24 h. inhibition, % at 21.8 µM. AID 624304;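 active = interference check ratio from 0.5 to 1.5 plus GFP to RFP signal ratio inhibition reaching or exceeding a fixed threshold, cut at about 30% in these data, passing the limit was not always enough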
Vif imaging – inhibitors of HIV Vif; inhibition, % at 7.49 µM; AID 602346; HEK293T cells, Vif self-association by quenched fluorescence, imaging, 24 h; hit rate 0.35% among 340,000; in the data active = inhibition above about 50%, passing the limit was not always enough; inconclusive = no clear call, values can overlap the other calls; inactive = below about 31%
SMARCA2 act – activators of SMARCA2 function; hit rate 1% among 370,000; activation, % at 9.1 µM; MG213 cells, MMTV-luciferase reporter, dexamethasone, overnight; AID 652017; in the data active = activation above about 7.8%
NR3A LBD binder – modulators (binders) of human NR3A ligand-binding domain; NR3A LBD differential scanning fluorimetry, Tm shift; 0% = protein alone, 100% = glycine-bound protein; Tm shift relative to glycine control, % at 25 µM; hit rate 2.5% among 340,000; AID 1259313;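 active = melting temperature shift of at least 10% of the positive control shift, at one fixed dose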
NadD block – NadD (S. aureus) enzyme inhibition | purified NadD enzyme, colorimetric absorbance read-out | inhibition, % at 20 µM | hit rate 0.78% among 360,000; in the data active = inhibition above about 26%
SMARCA2 act conf – confirmation of SMARCA2 (BRM) function activators | MG213 cells, MMTV-luciferase with dexamethasone, luminescence, overnight; MG213 cells expressing E1A, Rb sequestered; DMSO wells 0%, reference activator 100% | shares compounds with SMARCA2 act | activation, % at 9.1 µM | hit rate 30% among 3,500;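 active = activation above its plate's cutoff, the mean activation of tested wells plus 3 SD, cut at about 7.9% in these data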
VP16 Luc act – activates GAL4-VP16 luciferase, flagging SMARCA2 activator hits; shares compounds with SMARCA2 act; activation, % at 9.1 µM; AID 686939; hit rate 41% among 3,500; HEK293 GAL4-VP16 pG5luc reporter, luciferase luminescence; scaled: DMSO wells 0%, SAHA wells 100%;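 active = activation above the solvent-only control well mean plus 3 SD, averaged across control plates, cut at about 5.2% in these data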
Hits are given with their value.

How did Cc1cccc(OCCCC(=O)Nc2nc3ccccc3[nH]2)c1 do in these assays?
SKN-1 block: inactive; Vif imaging: inactive; SMARCA2 act: 18; NR3A LBD binder: inactive; NadD block: inactive; SMARCA2 act conf: 14; VP16 Luc act: inactive

How did CCCN1C[C@H](C)[C@H](OC)CN(C)C(=O)c2cc(NC(=O)Nc3c(C)noc3C)ccc2OC[C@@H]1C do in these assays?
esBAF inh: inactive

What do the screens show for `Cc1ccc2c(c1)cc(CN(Cc1ccco1)C(=O)N1CCOCC1)c1nnnn12`?
esBAF inh: inactive; SKN-1 block: inactive; Vif imaging: inactive; SMARCA2 act: 8.6; NR3A LBD binder: inactive; NadD block: inactive; SMARCA2 act conf: 12; VP16 Luc act: inactive

How did Cc1ccc(NC(=O)c2cccc3cccnc23)cc1 do in these assays?
esBAF inh: 64; SKN-1 block: inactive; Vif imaging: inactive; SMARCA2 act: 8.2; NR3A LBD binder: inactive; NadD block: inactive; SMARCA2 act conf: 20; VP16 Luc act: 9.1

How did Cc1ccc(NC(=O)c2onc(C)c2Cl)cc1 do in these assays?
esBAF inh: inactive; SKN-1 block: inactive; Vif imaging: inactive; SMARCA2 act: inactive; NR3A LBD binder: inactive; NadD block: inactive

Results for C[C@@H]1CN([C@H](C)CO)C(=O)Cc2cc(NC(=O)Nc3ccc4c(c3)OCO4)ccc2O[C@@H]1CN(C)Cc1ccc(Oc2ccccc2)cc1 ?
esBAF inh: inactive

How did CC(=O)N1[C@H](CO)[C@H]2c3ccccc3N(C(=O)c3ccccc3)C[C@H]21 do in these assays?
esBAF inh: inactive

What do the screens show for `COc1ccc(CCNCCC(=O)Nc2c(C)cc(C)cc2C)cc1OC`?
SKN-1 block: inactive; Vif imaging: inactive; SMARCA2 act: 9.0; NR3A LBD binder: inactive; NadD block: inactive; SMARCA2 act conf: inactive; VP16 Luc act: inactive

How did O=C1C(=Cc2ccco2)CCCC1=Cc1ccco1 do in these assays?
esBAF inh: 57; SKN-1 block: inactive; Vif imaging: inactive; SMARCA2 act: 8.1; NR3A LBD binder: inactive; NadD block: inactive; SMARCA2 act conf: 16; VP16 Luc act: 7.2

Results for COc1ccc(NC(=O)Nc2ccc3c(c2)C(=O)N([C@H](C)CO)C[C@@H](C)[C@@H](CN(C)C(=O)CCCN(C)C)OCCCC[C@@H](C)O3)cc1 ?
esBAF inh: inactive

What do the screens show for `CN(C)CCCNC(=O)C[C@@H]1CC[C@H]2[C@@H](COC[C@@H](O)CN2Cc2ccc(Cl)c(Cl)c2)O1`?
esBAF inh: inactive

Results for C[C@H](CO)N1C[C@H](C)[C@H](CN(C)C(=O)Cc2ccccc2)Oc2ncc(-c3ccc(F)cc3)cc2C1=O ?
esBAF inh: inactive

Results for CC(=O)c1c(C)[nH]c(C(=O)OC(C)C(=O)Nc2ccc(C)c(S(=O)(=O)N3CCOCC3)c2)c1C (centres undefined) ?
esBAF inh: inactive; SKN-1 block: inactive; Vif imaging: inactive; SMARCA2 act: inactive; NR3A LBD binder: inactive; NadD block: inactive

Results for O=C(Cc1ccccc1)N[C@H]1C=C[C@@H](CC(=O)N2CCOCC2)O[C@@H]1CO ?
esBAF inh: inactive

What do the screens show for `COc1ccc(NC(=O)Nc2c[nH]c(=O)[nH]c2=O)cc1`?
esBAF inh: inactive; SKN-1 block: inactive; Vif imaging: inactive; SMARCA2 act: inactive; NR3A LBD binder: inactive; NadD block: inactive

Results for O=C(Nc1ccccc1F)N1CCc2ccccc2C1 ?
esBAF inh: 65.0; SKN-1 block: inactive; Vif imaging: inactive; SMARCA2 act: 10.4; NR3A LBD binder: inactive; NadD block: inactive; SMARCA2 act conf: inactive; VP16 Luc act: 8.0

Results for COc1ccc(C(=O)COC(=O)c2cccs2)cc1 ?
esBAF inh: 68; SKN-1 block: inactive; Vif imaging: inactive; SMARCA2 act: 11; NR3A LBD binder: inactive; NadD block: inactive; SMARCA2 act conf: inactive; VP16 Luc act: 10
